Assay results published in ChEMBL document CHEMBL1961873, “Compounds: GSK PKIS; Assays: Nanosyn kinase panel” (2012).

What was measured:
[1] = molecular target: Leukocyte tyrosine kinase receptor (Homo sapiens) (UniProt P29376); details: at 1 µM;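 further: each value is the mean inhibition of LTK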
[2] = molecular target: Tyrosine-protein kinase Lyn (Homo sapiens) (UniProt P07948); details: at 0.1 µM
[3] = molecular target: Tyrosine-protein kinase Lyn (Homo sapiens) (UniProt P07948); details: at 1 µM
[4] = molecular target: Tyrosine-protein kinase Lyn (Homo sapiens) (UniProt P07948); details: at 0.1 µM; remark: listed apart in the source
[5] = molecular target: Tyrosine-protein kinase Lyn (Homo sapiens) (UniProt P07948); details: at 1 µM; remark: listed apart in the source
[6] = molecular target: T1, Tyrosine-protein kinase Mer (Homo sapiens) (UniProt Q12866); details: at 0.1 µM
T1 sequence (whole entry): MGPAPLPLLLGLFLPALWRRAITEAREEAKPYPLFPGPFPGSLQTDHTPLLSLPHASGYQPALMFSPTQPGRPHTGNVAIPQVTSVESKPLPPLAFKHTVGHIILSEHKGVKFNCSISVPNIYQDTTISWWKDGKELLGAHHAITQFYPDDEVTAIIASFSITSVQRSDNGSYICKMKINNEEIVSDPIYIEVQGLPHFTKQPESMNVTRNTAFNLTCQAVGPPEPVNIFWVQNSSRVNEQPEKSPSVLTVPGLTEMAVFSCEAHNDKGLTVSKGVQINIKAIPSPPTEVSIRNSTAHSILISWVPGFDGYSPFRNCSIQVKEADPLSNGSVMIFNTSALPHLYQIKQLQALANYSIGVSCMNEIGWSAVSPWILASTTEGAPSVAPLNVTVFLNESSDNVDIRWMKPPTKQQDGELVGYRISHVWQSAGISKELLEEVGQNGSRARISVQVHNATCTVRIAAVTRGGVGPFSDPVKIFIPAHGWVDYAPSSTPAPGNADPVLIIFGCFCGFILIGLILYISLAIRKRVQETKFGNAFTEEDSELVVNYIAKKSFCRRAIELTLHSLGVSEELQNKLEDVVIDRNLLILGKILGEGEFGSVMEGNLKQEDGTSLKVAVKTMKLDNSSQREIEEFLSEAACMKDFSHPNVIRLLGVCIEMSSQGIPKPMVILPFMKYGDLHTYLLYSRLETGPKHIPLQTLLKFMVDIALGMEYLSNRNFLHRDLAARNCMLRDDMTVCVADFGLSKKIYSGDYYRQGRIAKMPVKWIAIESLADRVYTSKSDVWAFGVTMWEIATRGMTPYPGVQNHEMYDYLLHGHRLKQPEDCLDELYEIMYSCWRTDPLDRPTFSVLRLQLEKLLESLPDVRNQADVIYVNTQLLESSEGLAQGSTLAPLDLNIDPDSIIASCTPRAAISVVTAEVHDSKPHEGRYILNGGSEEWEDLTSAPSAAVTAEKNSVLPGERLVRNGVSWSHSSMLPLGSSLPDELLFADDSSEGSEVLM

[7] = molecular target: T1, Tyrosine-protein kinase Mer (Homo sapiens); details: at 1 µM
[8] = molecular target: Hepatocyte growth factor receptor (Homo sapiens) (UniProt P08581); details: at 0.1 µM
[9] = molecular target: Hepatocyte growth factor receptor (Homo sapiens) (UniProt P08581); details: at 1 µM
[10] = molecular target: T2, Muscle, skeletal receptor tyrosine-protein kinase (Homo sapiens) (UniProt O15146); details: at 0.1 µM
T2 sequence (whole entry): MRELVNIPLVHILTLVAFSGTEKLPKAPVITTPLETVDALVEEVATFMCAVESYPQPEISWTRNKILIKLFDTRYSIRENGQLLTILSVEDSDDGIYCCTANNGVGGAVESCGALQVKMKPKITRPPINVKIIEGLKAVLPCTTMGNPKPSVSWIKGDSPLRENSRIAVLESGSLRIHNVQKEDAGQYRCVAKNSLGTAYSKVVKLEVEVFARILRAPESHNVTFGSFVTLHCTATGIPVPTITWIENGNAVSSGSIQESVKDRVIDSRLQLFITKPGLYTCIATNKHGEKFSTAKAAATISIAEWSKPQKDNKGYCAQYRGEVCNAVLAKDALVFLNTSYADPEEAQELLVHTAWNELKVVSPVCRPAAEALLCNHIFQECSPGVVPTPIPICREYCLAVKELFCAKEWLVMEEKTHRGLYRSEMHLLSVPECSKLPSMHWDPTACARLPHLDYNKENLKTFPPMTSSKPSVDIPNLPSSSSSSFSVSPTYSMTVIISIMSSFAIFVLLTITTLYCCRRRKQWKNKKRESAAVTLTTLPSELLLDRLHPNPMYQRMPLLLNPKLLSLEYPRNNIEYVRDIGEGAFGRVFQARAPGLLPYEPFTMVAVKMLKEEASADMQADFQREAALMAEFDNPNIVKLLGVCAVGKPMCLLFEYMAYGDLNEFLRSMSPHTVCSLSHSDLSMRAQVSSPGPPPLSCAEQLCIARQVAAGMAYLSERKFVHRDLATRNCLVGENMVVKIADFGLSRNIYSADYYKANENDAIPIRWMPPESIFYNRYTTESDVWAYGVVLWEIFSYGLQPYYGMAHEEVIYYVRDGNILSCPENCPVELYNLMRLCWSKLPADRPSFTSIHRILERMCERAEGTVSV

[11] = molecular target: T2, Muscle, skeletal receptor tyrosine-protein kinase (Homo sapiens); details: at 1 µM
[12] = molecular target: Platelet-derived growth factor receptor alpha (Homo sapiens) (UniProt P16234); details: at 0.1 µM
Platelet-derived growth factor receptor alpha (Homo sapiens), sequence (P16234 whole entry): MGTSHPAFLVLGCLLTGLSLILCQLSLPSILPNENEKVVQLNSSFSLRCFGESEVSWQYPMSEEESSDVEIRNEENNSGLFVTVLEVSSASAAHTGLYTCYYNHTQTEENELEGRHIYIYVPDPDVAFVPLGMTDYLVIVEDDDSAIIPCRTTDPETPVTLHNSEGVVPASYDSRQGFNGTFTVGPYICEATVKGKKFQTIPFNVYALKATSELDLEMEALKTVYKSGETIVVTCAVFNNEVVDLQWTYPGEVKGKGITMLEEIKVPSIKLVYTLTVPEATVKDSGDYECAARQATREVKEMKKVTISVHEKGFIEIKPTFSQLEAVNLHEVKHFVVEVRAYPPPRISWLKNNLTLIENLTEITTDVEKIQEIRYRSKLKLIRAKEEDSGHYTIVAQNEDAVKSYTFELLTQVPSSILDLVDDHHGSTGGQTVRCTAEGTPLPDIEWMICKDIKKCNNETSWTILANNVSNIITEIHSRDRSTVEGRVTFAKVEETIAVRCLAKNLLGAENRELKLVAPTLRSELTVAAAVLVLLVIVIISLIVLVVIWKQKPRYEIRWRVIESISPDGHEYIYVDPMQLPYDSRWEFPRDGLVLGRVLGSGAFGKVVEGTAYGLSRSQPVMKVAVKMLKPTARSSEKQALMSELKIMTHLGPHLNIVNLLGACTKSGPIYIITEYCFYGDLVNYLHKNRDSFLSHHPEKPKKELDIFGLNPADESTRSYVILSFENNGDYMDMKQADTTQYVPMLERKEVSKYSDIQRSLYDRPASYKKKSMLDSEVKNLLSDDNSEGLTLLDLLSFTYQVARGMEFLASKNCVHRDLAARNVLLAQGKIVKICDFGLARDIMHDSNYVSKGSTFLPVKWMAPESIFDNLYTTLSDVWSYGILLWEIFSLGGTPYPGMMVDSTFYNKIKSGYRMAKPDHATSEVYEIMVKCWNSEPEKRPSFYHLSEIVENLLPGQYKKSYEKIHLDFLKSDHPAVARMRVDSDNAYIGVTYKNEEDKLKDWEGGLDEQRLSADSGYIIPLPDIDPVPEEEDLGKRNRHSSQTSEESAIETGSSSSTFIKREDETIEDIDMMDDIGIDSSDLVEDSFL

[13] = molecular target: Platelet-derived growth factor receptor alpha (Homo sapiens) (UniProt P16234); details: at 1 µM
[14] = system: Platelet-derived growth factor receptor alpha (Homo sapiens), P16234 [D842V]; details: at 0.1 µM
Platelet-derived growth factor receptor alpha (Homo sapiens), P16234 [D842V], sequence (P16234 whole entry D842V): as the sequence (P16234 whole entry) above, with D842V counted along it

[15] = system: Platelet-derived growth factor receptor alpha (Homo sapiens), P16234 [D842V]; details: at 1 µM
[16] = system: Platelet-derived growth factor receptor alpha (Homo sapiens), P16234 [T674I]; details: at 0.1 µM
[17] = system: Platelet-derived growth factor receptor alpha (Homo sapiens), P16234 [T674I]; details: at 1 µM
[18] = system: Platelet-derived growth factor receptor alpha (Homo sapiens), P16234 [V561D]; details: at 0.1 µM
[19] = system: Platelet-derived growth factor receptor alpha (Homo sapiens), P16234 [V561D]; details: at 1 µM
[20] = molecular target: Platelet-derived growth factor receptor beta (Homo sapiens) (UniProt P09619); details: at 0.1 µM;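 further: reported value is the mean percent inhibition of the kinase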
Platelet-derived growth factor receptor beta (Homo sapiens), sequence (P09619 whole entry): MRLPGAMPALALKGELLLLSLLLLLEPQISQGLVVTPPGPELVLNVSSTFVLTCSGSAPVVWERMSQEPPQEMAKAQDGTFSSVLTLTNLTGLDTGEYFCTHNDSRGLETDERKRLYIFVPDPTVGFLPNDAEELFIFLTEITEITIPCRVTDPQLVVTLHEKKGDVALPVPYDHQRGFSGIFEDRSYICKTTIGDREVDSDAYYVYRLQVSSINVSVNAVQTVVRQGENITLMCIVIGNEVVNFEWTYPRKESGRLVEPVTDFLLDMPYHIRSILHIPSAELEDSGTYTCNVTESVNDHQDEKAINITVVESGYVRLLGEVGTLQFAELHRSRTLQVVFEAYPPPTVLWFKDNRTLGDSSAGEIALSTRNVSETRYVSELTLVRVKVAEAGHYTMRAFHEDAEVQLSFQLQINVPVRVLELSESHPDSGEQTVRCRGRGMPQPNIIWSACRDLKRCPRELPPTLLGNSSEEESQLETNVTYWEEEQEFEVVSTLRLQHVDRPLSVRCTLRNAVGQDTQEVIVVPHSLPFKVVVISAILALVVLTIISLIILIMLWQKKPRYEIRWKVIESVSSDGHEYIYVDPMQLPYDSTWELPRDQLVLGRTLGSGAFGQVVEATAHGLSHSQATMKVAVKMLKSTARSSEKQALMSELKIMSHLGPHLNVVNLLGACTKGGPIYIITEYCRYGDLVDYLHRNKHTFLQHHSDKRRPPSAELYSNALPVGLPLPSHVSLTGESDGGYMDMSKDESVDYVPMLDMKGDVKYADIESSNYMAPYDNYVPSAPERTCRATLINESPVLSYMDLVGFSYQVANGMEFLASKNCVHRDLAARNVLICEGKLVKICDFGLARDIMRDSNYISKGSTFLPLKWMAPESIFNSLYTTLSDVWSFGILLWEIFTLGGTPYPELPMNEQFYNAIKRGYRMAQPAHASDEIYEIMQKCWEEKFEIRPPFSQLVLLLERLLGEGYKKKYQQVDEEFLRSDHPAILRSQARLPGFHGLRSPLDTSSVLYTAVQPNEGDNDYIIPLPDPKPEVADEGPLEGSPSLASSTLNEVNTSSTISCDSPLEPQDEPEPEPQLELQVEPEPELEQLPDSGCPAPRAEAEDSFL

Leukocyte tyrosine kinase receptor (Homo sapiens), sequence (P29376 whole entry): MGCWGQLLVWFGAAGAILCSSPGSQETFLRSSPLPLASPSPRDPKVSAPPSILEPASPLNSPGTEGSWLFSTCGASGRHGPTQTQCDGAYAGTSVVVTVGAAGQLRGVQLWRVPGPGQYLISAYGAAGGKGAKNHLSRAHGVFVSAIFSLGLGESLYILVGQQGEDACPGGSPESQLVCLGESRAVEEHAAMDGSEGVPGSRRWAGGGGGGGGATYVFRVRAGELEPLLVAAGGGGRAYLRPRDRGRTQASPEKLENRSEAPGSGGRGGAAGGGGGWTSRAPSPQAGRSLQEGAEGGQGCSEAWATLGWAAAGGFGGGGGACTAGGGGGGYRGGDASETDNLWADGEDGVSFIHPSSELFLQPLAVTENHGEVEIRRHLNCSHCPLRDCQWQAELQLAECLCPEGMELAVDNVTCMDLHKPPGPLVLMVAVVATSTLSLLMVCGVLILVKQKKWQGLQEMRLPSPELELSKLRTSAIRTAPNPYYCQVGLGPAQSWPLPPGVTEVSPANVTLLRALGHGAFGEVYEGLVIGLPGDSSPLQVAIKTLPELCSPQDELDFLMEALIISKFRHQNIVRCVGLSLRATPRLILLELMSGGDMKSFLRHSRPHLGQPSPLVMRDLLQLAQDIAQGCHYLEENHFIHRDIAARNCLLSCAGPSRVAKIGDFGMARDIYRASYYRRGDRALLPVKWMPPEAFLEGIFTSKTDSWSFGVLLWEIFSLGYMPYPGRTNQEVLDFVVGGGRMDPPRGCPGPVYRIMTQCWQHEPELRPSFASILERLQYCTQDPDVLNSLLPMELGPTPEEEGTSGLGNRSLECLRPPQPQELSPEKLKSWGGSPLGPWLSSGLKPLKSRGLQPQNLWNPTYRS
Tyrosine-protein kinase Lyn (Homo sapiens), sequence (P07948 2-512 limits assumed): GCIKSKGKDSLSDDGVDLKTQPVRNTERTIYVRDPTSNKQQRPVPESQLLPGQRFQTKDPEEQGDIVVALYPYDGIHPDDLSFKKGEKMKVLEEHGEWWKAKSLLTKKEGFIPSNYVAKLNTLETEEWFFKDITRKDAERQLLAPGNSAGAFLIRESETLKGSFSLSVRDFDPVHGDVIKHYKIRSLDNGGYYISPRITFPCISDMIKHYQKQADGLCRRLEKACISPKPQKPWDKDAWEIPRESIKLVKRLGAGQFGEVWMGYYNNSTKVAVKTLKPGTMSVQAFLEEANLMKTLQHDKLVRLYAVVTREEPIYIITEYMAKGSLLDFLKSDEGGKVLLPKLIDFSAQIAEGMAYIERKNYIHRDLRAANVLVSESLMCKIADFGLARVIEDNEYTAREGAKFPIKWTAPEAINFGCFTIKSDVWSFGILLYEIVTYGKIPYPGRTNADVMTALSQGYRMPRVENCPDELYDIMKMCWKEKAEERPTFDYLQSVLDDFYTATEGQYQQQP

| SMILES | inhibition [1] [%] | inhibition [2] [%] | inhibition [3] [%] | inhibition [4] [%] | inhibition [5] [%] | inhibition [6] [%] | inhibition [7] [%] | inhibition [8] [%] | inhibition [9] [%] | inhibition [10] [%] | inhibition [11] [%] | inhibition [12] [%] | inhibition [13] [%] | inhibition [14] [%] | inhibition [15] [%] | inhibition [16] [%] | inhibition [17] [%] | inhibition [18] [%] | inhibition [19] [%] | inhibition [20] [%] |
| --- | --- | --- | --- | --- | --- | --- | --- | --- | --- | --- | --- | --- | --- | --- | --- | --- | --- | --- | --- | --- |
| CCn1c(-c2nonc2N)nc2c(C#CCN)ncc(OCCCN)c21 | -1.19 | 0.47 | 2.24 | 1.28 | 0.49 | 0.13 | 0.01 | 0.78 | 4.36 | 2.41 | 12.2 | 7.42 | 11.7 | 0.26 | 8.54 | 2.16 | 5.96 | 4.02 | 3.51 | 9.08 |
| NS(=O)(=O)c1ccc(-c2ccc3c(NC(=O)C4CC4)n[nH]c3c2)cc1 | -0.4 | 2.87 | 3.71 | 1.42 | 3.29 | 0.15 | 4.26 | -4.19 | 0.32 | 3.88 | 8.82 | 5.05 | 15.1 | 1.45 | 5.77 | 2.04 | 1.43 | -0.07 | 8.8 | 6.55 |
| CCn1c(-c2nonc2N)nc2c(C#CC(C)(C)O)ncc(OCC3CCNCC3)c21 | 5.07 | 3.39 | 7.23 | 1.8 | 5.79 | 1.17 | 1.7 | 1.64 | 2.5 | 4.04 | 3.71 | 9.32 | 28.6 | 4.23 | 34.4 | 7.44 | 29.9 | 5.4 | 16.6 | 12.1 |
| COc1cccc(-n2ncc3c(N/N=C/c4ccncc4)ncnc32)c1 | 6.38 | 49 | 87.5 | 43.2 | 85 | 6.35 | 39.2 | 18.9 | 49.5 | 11.1 | 45.6 | 43 | 79.5 | 44.4 | 87.3 | 25.4 | 82.4 | 40.4 | 84.7 | 45 |
| Cc1cc(-c2ccco2)cc(C)c1/C=C/c1cncc(-c2nn[nH]n2)c1 | 1.64 | 1.98 | 5.29 | 2.99 | 3.6 | 0.26 | 3.44 | 4.92 | 3.8 | -1.44 | -4.43 | 5.56 | 9.36 | 3.41 | 3.27 | 2.56 | 3.42 | 2.25 | 7 | 0.05 |
| COc1cc(C=NNc2ncnc3c2cnn3Cc2ccccc2)ccc1O | -1.02 | 7.35 | 41.8 | 3.91 | 35.4 | 0.56 | 6.34 | -3.62 | 7.19 | -1.07 | 17.2 | 9.07 | 43.3 | 6.24 | 42.1 | -1.14 | 1.46 | 6.77 | 34.3 | 6.26 |
| NS(=O)(=O)c1ccc(N/C=C2\C(=O)Nc3ccc4ncsc4c32)cc1 | 10.4 | 6.6 | 28.3 | 2.87 | 22.1 | 0.39 | 7.72 | 14.9 | 43.3 | 11 | 51.2 | 54.4 | 86.9 | 55.5 | 91.5 | 15.1 | 60.9 | 48.2 | 90.9 | 56.5 |
| CCn1c(-c2nonc2N)nc2c(C#CC(C)(C)O)ncc(OC[C@@H]3CCCN3)c21 | 2.22 | 2.35 | 1.33 | 1.2 | 1.89 | -0.41 | -0.43 | 5.01 | 5.81 | -2.15 | -3.74 | 5.65 | 24.4 | 7.78 | 44.4 | 4.92 | 26.6 | 2.28 | 22.3 | 8.36 |
| COc1cccc(COc2cc(-n3cnc4ccccc43)sc2C(N)=O)c1 | 2.93 | -0.93 | -1.31 | -1.21 | -1.14 | -2.89 | -0.86 | 4.83 | 2.86 | -1.3 | -3.86 | 4.14 | 14.5 | 0.88 | 6.81 | 1.86 | -0.65 | 0.87 | 5.54 | 0.6 |
| Fc1ccc(-c2ncn(C3CCNCC3)c2-c2ccnc(Oc3ccccc3)n2)cc1 | 1.61 | 2.38 | 2.64 | 0.89 | 1.56 | 0.77 | 6.11 | 5.19 | 0.34 | 1.71 | -0.77 | 5.35 | 9.51 | 2.07 | 4 | 1.52 | 5.42 | 2.95 | 5.32 | 3.81 |
| Nc1nonc1-c1nc2cnccc2n1C1CCCCC1 | 2.35 | -2.05 | 1.3 | -1.46 | -0.59 | -0.72 | 1.5 | -2.89 | 7.05 | -1.73 | 3.94 | 3.7 | 18.1 | 2.4 | 16.9 | 1.78 | 19.5 | 2.95 | 14.4 | 4.64 |
| CCn1c(-c2nonc2N)nc2c(C#CC(C)(C)O)nc(O[C@@H](CN)c3ccccc3)cc21 | 76.6 | 2.08 | 22.1 | 0.81 | 16.8 | 0.05 | 0.57 | 3.67 | -0.12 | -1.29 | 1.93 | 32 | 70.5 | 49.8 | 89.5 | 34.5 | 86.8 | 29.6 | 79.3 | 50.3 |
| COc1cc2c(cc1Nc1nc(Nc3ccsc3C(N)=O)c3cc[nH]c3n1)N(C(=O)CN(C)C)CCC2 | 94.9 | 3.9 | 5.94 | 2.54 | 2.25 | 1.81 | 6.9 | 6.76 | 7.29 | 3.98 | 28.6 | 11.4 | 26.1 | 2.44 | 3.25 | 1.93 | 2.94 | 3.24 | 13.9 | 10.4 |
| NC(=O)c1sc(-n2cnc3cc(C(F)(F)F)ccc32)cc1OCc1ccccc1Br | 4.03 | 3.08 | 4.62 | 2.14 | 3.91 | -1.59 | 4.52 | -0.38 | 8.07 | 1.36 | -0.86 | 7.64 | 6.52 | 4.16 | 5.38 | 3.44 | 2.59 | 3.5 | 4.58 | 3.03 |
